Experimental data reported in paper PMC4336329 (PLoS ONE, 2015).
In all, about 310,000 compounds went through this assay and about 14,000 (4.5%) showed an effect of 50% or more. Effects have a minus sign here. For the sample, strong results were picked, then their nearest neighbours and some compounds at random.

Target: human ether-à-go-go-related gene (hERG) potassium channel (human, UniProt Q12809)
Assay: primary screen, population patch clamp on CHO cells stably expressing hERG; higher = less effect of the substance
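Also: peak tail current of the secondary pulse compared with the same well before compound.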

human ether-à-go-go-related gene (hERG) potassium channel, sequence (Q12809 whole entry, looked up): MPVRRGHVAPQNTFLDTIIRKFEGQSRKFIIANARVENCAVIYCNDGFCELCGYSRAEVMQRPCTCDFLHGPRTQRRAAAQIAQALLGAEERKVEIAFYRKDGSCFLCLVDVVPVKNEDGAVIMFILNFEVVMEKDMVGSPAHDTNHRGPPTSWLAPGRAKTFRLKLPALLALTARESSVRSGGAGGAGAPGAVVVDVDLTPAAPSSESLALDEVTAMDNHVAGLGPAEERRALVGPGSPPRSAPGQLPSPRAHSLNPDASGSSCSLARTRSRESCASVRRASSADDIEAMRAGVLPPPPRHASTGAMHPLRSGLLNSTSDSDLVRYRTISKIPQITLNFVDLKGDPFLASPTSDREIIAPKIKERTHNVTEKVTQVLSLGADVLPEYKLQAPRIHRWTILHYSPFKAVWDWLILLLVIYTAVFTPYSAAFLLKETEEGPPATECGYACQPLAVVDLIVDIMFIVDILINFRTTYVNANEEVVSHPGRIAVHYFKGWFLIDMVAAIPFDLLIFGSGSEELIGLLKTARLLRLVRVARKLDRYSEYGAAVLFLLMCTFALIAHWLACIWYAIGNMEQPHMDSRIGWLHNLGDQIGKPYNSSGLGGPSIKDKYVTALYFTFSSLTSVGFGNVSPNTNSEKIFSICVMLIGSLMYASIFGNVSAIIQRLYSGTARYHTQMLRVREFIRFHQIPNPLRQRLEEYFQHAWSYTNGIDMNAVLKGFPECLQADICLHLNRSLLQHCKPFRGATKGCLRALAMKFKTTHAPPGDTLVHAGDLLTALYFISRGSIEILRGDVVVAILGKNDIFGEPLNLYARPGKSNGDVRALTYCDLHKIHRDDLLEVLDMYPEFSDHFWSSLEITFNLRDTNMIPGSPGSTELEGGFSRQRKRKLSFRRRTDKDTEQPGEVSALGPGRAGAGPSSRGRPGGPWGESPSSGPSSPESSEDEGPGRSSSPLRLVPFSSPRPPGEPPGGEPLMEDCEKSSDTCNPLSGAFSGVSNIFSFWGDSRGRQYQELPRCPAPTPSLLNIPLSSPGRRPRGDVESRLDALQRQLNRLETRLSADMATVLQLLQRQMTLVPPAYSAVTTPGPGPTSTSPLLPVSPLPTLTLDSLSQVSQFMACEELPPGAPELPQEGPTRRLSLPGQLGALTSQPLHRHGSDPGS

| Compound | hERG current change (%, negative = inhibition) at 10uM [%] |
| --- | --- |
| COC(=O)c1ccc(CN2CCC(CO)(Cc3ccc(OC)cc3)CC2)cc1 | -66.1 |
| O=C(Nc1ccc(N2CCN(C(=O)c3ccco3)CC2)c(Cl)c1)c1c(F)c(F)c(F)c(F)c1F | -32.1 |
| CCN(CC(=O)NCc1ccc(F)cc1)C(=O)c1ccc(C(=O)c2ccccc2)cc1 | -42.3 |
| Cc1cc(C)n(-c2nc(SCCN(C)C)c3c4c(sc3n2)COC(C)(C)C4)n1 | -59.1 |
| c1cncc(C2CCCCN2)c1 (stereo not drawn) | -6.38 |
| COc1ccc(CCNC(=S)N2CCC(Cc3ccccc3)CC2)cc1OC | -41.1 |
| O=NNc1nc2ccccc2n1Cc1ccccc1 | -1.83 |
| O=C(O)C(=O)O.Oc1ccccc1CN1CCN(C(c2ccccc2)c2ccccc2)CC1 | 17 |
| O=c1ccc(-c2ccccc2)nn1Cc1ccc(Cl)cc1 | 2.52 |
| O=c1[nH]c(C2CCN(S(=O)(=O)c3ccc(F)cc3)CC2)nc2c1nnn2Cc1ccc2c(c1)OCCO2 | 11.1 |
| CCCSc1cc(=O)n(-c2ccccc2)nc1C(=O)O | 15.7 |
| COc1ccc(OC)c(CN2CCN(C(=O)c3cccc4ccccc34)CC2)c1.O=C(O)C(=O)O | -2.37 |
| CCn1c(C)cc(C(=O)CSc2nnnn2C2CCCC2)c1C | -53.5 |
| CCC(C)NCCCOc1ccc([N+](=O)[O-])cc1.O=C(O)C(=O)O (stereo not drawn) | -74.7 |
| Nc1nnnn1CC(=O)N/N=C/c1ccc(-c2cccc(Cl)c2)o1 | 8.79 |
| Cl.OC(COc1c(F)cc(Br)cc1F)CN1CCN(c2ccc(F)cc2)CC1 (stereo not drawn) | -25.7 |
| O=C(Nc1ccccc1)C1CCN(C(=O)c2ccccc2)CC1 | 4.62 |
| O=[N+]([O-])c1ccc(OCC(O)CN(CCO)CCO)cc1 (stereo not drawn) | -54.8 |
| CCOc1ccc(NC(=S)N(CCN2CCOCC2)Cc2cc3cc4c(cc3[nH]c2=O)OCO4)cc1 | -34.6 |
| O=C(COC(=O)c1cc([N+](=O)[O-])ccc1Cl)NC1CCCC1 | -26.8 |
| CC(C)c1ccccc1OCCNC(=O)c1cncc(Br)c1 | -60.6 |

| Compound | hERG current change (%, negative = inhibition) at 10uM [%] |
| --- | --- |
| O=C(OCc1ccc(Br)cc1)c1cccnc1 | -5.96 |
| COC(=O)c1ccc(CN2CCCC(CCC(=O)NCc3ccc(C)o3)C2)cc1 (stereo not drawn) | -67.5 |
| COc1ccc(-n2c(Cc3cccn3C)nnc2SCC(=O)Nc2ccccc2)cc1 | -19.5 |
| Cn1nc(C(=O)N2CCN(c3ccc(Cl)cc3)CC2)c2c1-c1ccccc1S(=O)(=O)C2 | -51.2 |
| Cc1cccc(N(Cc2ccccc2)C(=O)c2cc(S(=O)(=O)N3CCOCC3)ccc2Cl)c1 | -13.3 |
| O=C(NCCS(=O)(=O)N1CCN(c2cccc(Cl)c2)CC1)c1cc(=O)c2ccccc2o1 | 5.36 |
| N#Cc1c(C(F)(F)F)cc(-c2ccccc2)n(N)c1=O | 13.9 |
| Cc1sc2ncnc(NCCCO)c2c1C | 5.08 |
| NC(=O)C1CCN(C(=S)NC2CC3C=CC2C3)CC1 (stereo not drawn) | 16.2 |
| C=CCNC(=O)c1ccc(CN2CCC(Cc3ccccc3)CC2)cc1 | -66.8 |
| CNCC(O)COc1ccccc1 (stereo not drawn) | -5.69 |
| CCOc1ccc(OCC)c(S(=O)(=O)N2CCC(C)CC2)c1 | -29.4 |
| COc1ccc(/C=N/Nc2ncc(C(F)(F)F)cc2Cl)c(OC)c1OC | -1.15 |
| COc1ccc(CN2CCN(C(=O)c3ccco3)CC2)cc1OCc1ccccc1 | -51.2 |
| CCOc1ccccc1CNC(=O)C1CCC(=O)N1C(C)C (stereo not drawn) | 1.56 |
| COc1ccccc1NC(=O)c1sc2nc(-c3ccco3)ccc2c1N | 1.24 |
| CCn1c(=N)c(S(=O)(=O)c2ccc(F)cc2)cc2c(=O)n3ccccc3nc21 | -10.5 |
| Cc1nn(C)c(C)c1/C=N/NC(=O)c1csc2ccccc12 | -2.45 |
| CSc1ccc(/C=N\NC(=O)CNc2ccc(C)cc2)cc1 | -2.08 |
| Cc1ccc(C)c(-c2nnc(NC(=O)Cc3ccccc3)o2)c1 | 16.1 |
| Cc1c(/C=N\NC(=O)C2(C)CC2(Cl)Cl)cnn1C (stereo not drawn) | 5.55 |
